# Nrf2 ARE act: activators of Nrf2 (ARE) signaling. AREc32 ARE-luciferase reporter (MCF7-derived line), luminescence, 24 h. Potency, µM (titrated, usually from 46.1 µM), for the others: at the highest dose activation, most hits filed as activators. 0.31% of 410,000 active. AID 624171; note: potency is the fitted concentration of half-maximal effect; % of control where 0% means no effect; nearly all actives have a fitted effect of over 65% in size
#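 Reporter line AREc32 (ARE-Fluc), seeded overnight in OPTI-MEM with 5% FBS; compound pin-transferred, 24 hr at 37 deg C, 5% CO2; luminescent read-out.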
# ALOX12 inh: ALOX12 (human) lipoxygenase inhibition. 1.1% of 580,000 active. Potency, µM (series often up to 108 µM), for inactives: top-dose activity change, negative = inhibition, actives largely listed as inhibitors. purified 12hLO, xylenol orange hydroperoxide absorbance. P18054. AID 1671190; note: potency is the fitted concentration of half-maximal effect; % is set by controls: 0 for no effect and ±100 for the full control effect
# Target sequence (P18054 whole entry, looked up): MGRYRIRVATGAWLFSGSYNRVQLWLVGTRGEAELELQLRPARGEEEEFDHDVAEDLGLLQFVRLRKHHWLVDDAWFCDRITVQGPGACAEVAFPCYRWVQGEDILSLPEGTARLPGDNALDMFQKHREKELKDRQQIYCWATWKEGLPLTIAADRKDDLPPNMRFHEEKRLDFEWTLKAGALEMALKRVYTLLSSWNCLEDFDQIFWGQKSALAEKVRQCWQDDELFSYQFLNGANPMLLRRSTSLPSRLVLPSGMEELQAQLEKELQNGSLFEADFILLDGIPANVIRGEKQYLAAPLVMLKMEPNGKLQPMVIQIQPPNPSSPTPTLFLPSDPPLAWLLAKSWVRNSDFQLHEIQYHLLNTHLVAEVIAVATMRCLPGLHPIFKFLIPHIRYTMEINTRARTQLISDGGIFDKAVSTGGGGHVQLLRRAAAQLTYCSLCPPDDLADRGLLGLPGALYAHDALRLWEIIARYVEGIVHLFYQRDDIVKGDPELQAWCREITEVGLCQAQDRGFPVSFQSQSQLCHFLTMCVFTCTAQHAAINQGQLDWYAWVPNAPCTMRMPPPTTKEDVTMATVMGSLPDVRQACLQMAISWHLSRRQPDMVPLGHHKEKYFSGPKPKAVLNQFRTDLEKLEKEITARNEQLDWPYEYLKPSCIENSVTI
#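 Purified human 12hLO at 150 nM in 25 mM Hepes, 0.01% Triton X-100, pH 7.0, preincubated 15 min at room temperature with compound. Reaction started with 40 uM arachidonic acid, 30 min at room temperature. Hydroperoxide measured by Fe-xylenol orange, 573/405 nm absorbance ratio.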
# uPA generation: blocks generation of uPA at the cell surface; cell surface uPA generation assay, qHTS; Potency, µM (titrated, usually from 38.3 µM), inactives show at the top dose activity change, negative = inhibition, usual class: inhibitors; AID 540303; 0.31% of 330,000 active; active = well fitted inhibition curve with a large enough effect; inconclusive = small, poorly fitted or top-dose-only effect; inactive = no such curve, though single readings can be large or run the other way; tested in mouse RAW 264.7 cells; note: potency is the fitted concentration of half-maximal effect; % is set by controls: 0 for no effect and ±100 for the full control effect; nearly all actives have a fitted effect of over 55% in size
# a7 integrin act: activates integrin-mediated alleviation for muscular dystrophy; alpha7betagal myoblasts, beta-gal FDG fluorescence, 48 h; Potency, µM (highest dose often 38.3 µM), for inactives: at the highest dose activation, usual class: activators; AID 624291; 0.064% of 350,000 active;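 note: potency is the fitted concentration of half-maximal effect; 100% = response of the positive control SU9516; nearly all actives have a fitted effect of over 60% in size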
#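 Alpha7betagal+/- myoblasts (passage 13) were plated 16-24 hr, then exposed to compounds (1:260 dilution of DMSO stock) for 48 hours at 37C. After MPER lysis, β-galactosidase reporter activity was read as FDG fluorescence (ex 480/em 540) after 30 minutes.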
# IL-2 act: activates IL-2 in a cell-based reporter assay. IL-2 activation reporter assay, cell-based qHTS; stimulated with anti-CD3/CD4/CD28 beads; in transgenic mouse T cells. activation, % (series mostly up to about 46 µM). 0.065% of 360,000 active; in the data active = activation above about 50%; inconclusive = mostly about 30% to 49%; note: 0% is about no effect
#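 First, unstimulated transgenic mouse T cells were exposed to compound for 60 min. Next, anti-CD3/anti-CD4-coated beads with anti-CD28 were added. Finally, after 18 h at 37 degrees C, EGFP and DsRed were imaged.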
# Starred values were filed as active, the others as inactive; ? = inconclusive; / = no result shown; [ ] = dose if it differs, or a comment. Compounds with a hit are over-represented: about 1.5% of the library has one in this group of screens. Unless noted, calls come from the whole dose curve; as a rule, active = well fitted curve in the direction sought with a large enough effect; inconclusive = small, poorly fitted or top-dose-only effect, or another doubt; inactive = no such curve, though single readings can be large; an effect the other way counts as inactive or inconclusive.
SMILES,Nrf2 ARE act,ALOX12 inh,uPA generation,a7 integrin act,IL-2 act
COc1ccc(OC)c(N2C(=O)NC(=O)/C(=C/c3ccc([N+](=O)[O-])s3)C2=O)c1,17.6%,39.8µM*,-2.9%,-24.8%,-3.9
CCOC(=O)[C@]12Cc3ccc(C)cc3[C@H]1N(C1CCCCC1)C(=O)c1ccccc12,-3.7%,?,/,/,-0.1
O=C(NC1CCCCC1)[C@H]1CN2CCC1C[C@@H]2Cn1cc(CO)nn1 (stereo partly drawn),/,15.0%[176 µM],/,/,/
CC(C)N(C(=O)CCl)c1ccccc1,?,-15.8%,6.31µM*,/,-0.8
CCOC(=O)[C@]12Cc3cc4c(cc3[C@H]1N(Cc1ccccc1)C(=O)c1ccccc12)OCO4,4.2%,-5.9%,12.6µM*,-10.4%,-0.5
COc1ccc(OC)c(N2C(=O)/C(=C/c3ccco3)C(=O)NC2=S)c1,-1.5%,/,4.8%,3.1%,0.3
C[C@]12CCC3[C@@H](CC[C@@H]4C[C@H](O)CC[C@]34C)[C@@H]1CCC2=O (stereo partly drawn),-0.5%,?,8.4%,/,0.0
COc1ccccc1-c1cc([C@H]2CN3CC[C@H]2C[C@@H]3CNC(=O)c2cccs2)n(C)n1,/,37.3%,/,/,/
O=C(NC[C@H]1C[C@@H]2CCN1C[C@@H]2CN1C[C@@H]2C[C@H](C1)c1cccc(=O)n1C2)c1ccc(C(F)(F)F)cc1,/,18.4%,/,/,/
CCOC(=O)[C@]12Cc3cc(OC)ccc3[C@H]1N(C)C(=O)c1cc(OC)ccc12,-3.5%,?,/,/,-1.1
C#CCN(C)C[C@H]1CN2CC[C@H]1C[C@@H]2CNC(=O)Nc1ccccc1,/,18.5%[176 µM],/,/,/
CNc1nc(N2C[C@H]3CN(CCOC)C[C@@]3(C(=O)O)C2)ncc1F,/,-26.3%,/,/,/
CC(C)c1ccc(N2C(=O)NC(=O)/C(=C/c3cnc(-c4ccccc4)nc3)C2=O)cc1,3.2%,15.8µM*,0.7%,13.6%,14.0
O=C(OC1CCOC1=O)c1cccs1 (stereo not drawn),/,0.7%,/,/,/
CCOC(=O)[C@]12Cc3cc(C)ccc3[C@H]1N(C1CCCCC1)C(=O)c1ccccc12,-3.9%,50.1µM*,/,/,-1.0
COCCCNC(=O)c1c(NC(=O)c2ccco2)n(Cc2ccccc2)c2nc3ccccc3nc12,15.8µM*,407.7%,-15.8%,-54.9%,-0.5
Cc1ccc(-n2c(/C=C/c3ccccn3)nc3ccccc3c2=O)cc1,0.3%,4.9%,2.5%,-25.3%,-1.2
Cc1cc(/C=C2\C(=O)NC(=O)N(c3cccc(F)c3)C2=O)c(C)n1-c1ccc(C(=O)O)c(Cl)c1,0.6%,7.94µM*,3.7%,19.6%,0.2
CSc1ncc(/C=C2/C(=O)NC(=O)N(c3ccc(C(C)C)cc3)C2=O)cn1,0.1%,?,6.5%,-9.7%,3.9
c1ccc(-c2nc(N3CCOCC3)s[n+]2-c2ccccc2)cc1,5.3%,31.6µM*,2.1%,-8.5%,0.4
C[S+](=O)([O-])N1CCC2(CC1)C(=O)NN=C2c1cccnc1,/,14.3%[176 µM],/,/,/
CC(C)N1C(=O)CC2(CC[N+](C)(CCOC(=O)C(O)(c3ccccc3)c3ccccc3)CC2)C1=O (stereo not drawn),0.2%,35.5µM*,0.3%,23.7%,0.0
Cc1ccc(N2C(=O)NC(=O)/C(=C\C=C\c3ccco3)C2=O)cc1C,?,39.8µM*,-7.6%,-54.5%,4.4
O=C(O)[C@@H]1CCN1,/,25.1µM*,/,/,/
Cc1nc(-c2cccs2)cc([C@H]2CN3CC[C@H]2C[C@@H]3CNC(=O)C2CCC2)n1,/,34.2%[176 µM],/,/,/
SMILES,Nrf2 ARE act,ALOX12 inh,uPA generation,a7 integrin act,IL-2 act
C[N+](C)(C)CC1CCC1,/,28.2µM*,/,/,/
Cc1ccc(N2C(=O)NC(=O)/C(=C\c3ccoc3)C2=O)cc1,0.2%,?,3.2%,11.6%,-0.3
O=[N+]([O-])c1ccc(O)c([N+](=O)[O-])c1,-0.3%,-25.2%,-5.9%,/,0.3
Cc1cccc(-n2c(O)c(/C=N/Nc3nc4c(c(=O)n(C)c(=O)n4C)n3C)c(=O)[nH]c2=S)c1,-0.2%,31.6µM*,-1.7%,-5.1%,-0.2
O=c1oc2ccccc2c(O)c1C(c1ccc([N+](=O)[O-])cc1)c1c(O)c2ccccc2oc1=O,3.1%,7.94µM*,-7.1%,33.2%,0.1
COc1cc2c(cc1Oc1ccccc1)NC(=O)C21CCN(C(=O)c2cccnc2)CC1,/,10.2%[176 µM],/,/,/
Cc1ccc(N2C(=O)NC(=O)/C(=C\c3cc(C)n(-c4ccc(C(=O)O)cc4)c3C)C2=O)cc1,0.1%,?,-1.1%,12.8%,-0.1
CCOC(=O)[C@]12Cc3cc(Cl)ccc3[C@H]1N(C)C(=O)c1cc(OC)ccc12,-3.1%,?,/,/,-0.1
O=C1CSC(c2ccccc2OC2CCCC2)c2cn[nH]c2N1 (stereo not drawn),/,6.0%,/,/,/
Cc1cccc(N2C(=O)NC(=O)/C(=C\C=C\c3ccco3)C2=O)c1,?,?,10µM*,-77.6%,-2.1
CNP(=O)(Oc1ccccc1)OC12CC3CC(CC(C3)C1)C2 (stereo not drawn),-0.3%,22.1%,2.0%,10µM*,-4.8
COc1ccc(/C=N\N=C(N)N)cc1,-0.4%,12.5%,-9.8%,-46.2%,0.9
c1ccc(Nc2ccc(Nc3ccccc3)cc2)cc1,5.6%,14.1µM*,6.31µM*,/,0.3
CC1=C(C(=O)c2ccccc2)C2(C(=O)Nc3ccc(Br)cc32)C(C(=O)OCc2ccccc2)=C(N)O1 (stereo not drawn),/,-22.9%,/,/,/
O=C1C=CCC(/C=C/c2ccccc2)O1 (stereo not drawn),6.4%,6.9%,1µM*,0.0%,-0.6
Cc1nonc1CC(=O)N1C[C@H](O)[C@@H](N2CCC(O)CC2)C1,/,12.6µM*,/,/,/
CN(C)c1ccc(/C=C(\Cl)c2nc3ccccc3s2)cc1,-0.1%,/,10µM*,-8.1%,-4.2
NC1CCCN(Cc2cccnc2)C1 (stereo not drawn),/,26.6%,/,/,/
COc1ccc(N2C(=O)NC(=O)/C(=C/c3cccc(OC(=O)c4cccs4)c3)C2=O)cc1Cl,-0.2%,35.5µM*,-5.9%,-2.3%,-0.2
CCOC(=O)[C@]12Cc3cc(Cl)ccc3[C@H]1N(Cc1ccccc1)C(=O)c1ccccc12,7.0%,-39.4%,?,-17.1%,-0.7
CN1C(=O)CO[C@H]2CN(C3CCC3)C[C@H]21,/,7.6%[176 µM],/,/,/
CC(C)(C)CC(=O)N1C[C@@H]2C[C@H](C1)c1ccc(NC(=O)Nc3cccc(F)c3)c(=O)n1C2,/,2.1%,/,/,/
C[C@]12CCC3C(CC[C@H]4C[C@@H](O)CC[C@]34C)[C@H]1C=CC2=O (stereo partly drawn),22.4µM*,-1.0%,-6.9%,-47.9%,2.4
CCN(CC)C(=O)c1ccc(NC(=O)c2cc(-c3ccco3)nc3ccccc23)cc1,/,31.6µM*,/,/,/
Cc1nc(-c2ccco2)cc([C@H]2CN3CC[C@H]2C[C@@H]3CNC2CCOCC2)n1,/,22.9%[176 µM],/,/,/

# Assay outcomes from PubChem.
